Source: PubChem (National Center for Advancing Translational Sciences (NCATS))
In the library only some 7.4% were active in any assay of this set; here they are far more common.
SMN2 splice enh – qHTS Assay for Enhancers of SMN2 Splice Variant Expression; HEK293 SMN2-luciferase splicing reporter, luminescence, 30-36 h; Potency, µM (highest dose often 46.1 µM), inactives show top-dose activity change, positive = activation, hits mostly activators; hit rate 2.8% among 210,000; AID 1458, 2008; note: % of control where 0% means no effect; nearly all actives have a fitted effect of over 55% in size
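HEK293 cells carry an SMN2 minigene-luciferase reporter in which exon 7 inclusion puts luciferase in frame. Cells were seeded at 2000 cells/well, attached for 10-12 hours, then exposed to compounds for 30-36 hours at 37C before ONE-Glo luminescence.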
ELG1 genotoxic – qHTS screen for small molecules that induce genotoxicity in human embryonic kidney (HEK293T) cells expressing luciferase-tagged ELG1 | HEK293T ELG1-luciferase reporter, luminescence, 16 h | Potency, µM (highest dose often 46 µM), for the others: at the highest dose activity change, positive = activation, actives largely listed as activators | hit rate 1.3% among 330,000; note: % of control where 0% means no effect; nearly all actives have a fitted effect of over 60% in size
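HEK293T cells expressing luciferase-tagged ELG1 were treated with compound or DMSO for 16 hr at 37°C. Luciferase activity was then read after 30 min with ONE-Glo at room temperature; rising signal flags genetic stress.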
NPC1 promoter act – qHTS Assay for NPC1 Promoter Activators; Huh7 NPC1 promoter luciferase reporter, 24 h; AID 485313, 2010; hit rate 2.4% among 320,000; Potency, µM (top dose mostly 9.22 µM), without a hit: top-dose activation, most hits filed as activators; note: % of control where 0% means no effect; nearly all actives have a fitted effect of over 60% in size
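Huh7 reporter cells (NPC1 promoter driving luciferase) are dosed with compound for 24 h at 37 °C, 5% CO2; luciferase detection reagent is then added and luminescence measured after 10 min at ambient temperature.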
FLuc counter – qHTS profiling assay for firefly luciferase inhibitor/activator using purifed enzyme and Km concentrations of substrates (counterscreen for miR-21 project); purified FLuc, Km substrates, luminescence inhibition; Potency, µM (titrated, usually from 57.5 µM), without a hit: top-dose activity change, negative = inhibition, usual class: inhibitors; hit rate 6.9% among 360,000; AID 588342, 2011;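 note: plate controls were vehicle for no effect and reference inhibitor for full effect; nearly all actives have a fitted effect of over 55% in size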
Target sequence (P08659 whole entry, looked up): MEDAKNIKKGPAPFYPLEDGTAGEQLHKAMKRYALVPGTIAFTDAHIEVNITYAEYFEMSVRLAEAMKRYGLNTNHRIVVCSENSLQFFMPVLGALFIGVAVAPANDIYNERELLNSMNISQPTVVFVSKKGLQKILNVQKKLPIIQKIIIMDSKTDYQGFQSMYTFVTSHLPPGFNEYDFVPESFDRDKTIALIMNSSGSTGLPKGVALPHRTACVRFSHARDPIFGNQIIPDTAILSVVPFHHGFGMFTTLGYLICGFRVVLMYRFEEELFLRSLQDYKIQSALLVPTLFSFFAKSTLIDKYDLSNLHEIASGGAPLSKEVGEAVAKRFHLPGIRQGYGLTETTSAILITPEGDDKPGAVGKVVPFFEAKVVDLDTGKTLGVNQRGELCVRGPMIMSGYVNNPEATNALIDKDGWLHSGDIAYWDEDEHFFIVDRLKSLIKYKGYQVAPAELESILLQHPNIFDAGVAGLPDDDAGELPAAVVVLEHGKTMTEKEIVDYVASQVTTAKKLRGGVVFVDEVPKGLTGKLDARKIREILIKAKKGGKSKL
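Biochemical qHTS of compounds, final roughly 60 µM downward over six points, against 10 nM purified firefly luciferase using Km concentrations of substrates (10 uM D-luciferin, 10 uM ATP) in Tris acetate pH 7.5 buffer; luminescence output.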
Rab9 promoter act – qHTS Assay for Rab9 Promoter Activators; Huh7 Rab9 promoter-luciferase reporter, luminescence, 24 h; AID 485297, 2010; Potency, µM (series often up to 9.22 µM), inactives show at the highest dose activation, negative = inhibition, usual class: activators; hit rate 2.8% among 320,000; note: % of control where 0% means no effect; nearly all actives have a fitted effect of over 60% in size
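Stable Rab9-luc Huh7, 1500 cells/well, 2 h settle; cmpd in DMSO, 24 h, 37 °C/5% CO2; luciferase reagent 10 min RT; luminescence.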
* marks the source's active call; other numbers are inactive results; ? = inconclusive; · = no result given; [ ] = dose if it differs, or a comment. Calls come from the whole dose curve; as a rule, active = well fitted curve in the direction sought with a large enough effect; inconclusive = small, poorly fitted or top-dose-only effect, or another doubt; inactive = no such curve, though single readings can be large; an effect the other way counts as inactive or inconclusive. Potency is the fitted concentration of half-maximal effect.

SMILES	SMN2 splice enh	ELG1 genotoxic	NPC1 promoter act	FLuc counter	Rab9 promoter act
COC(=O)c1ccc(-c2ccc(Cl)cc2)nc1C	5.01µM*	8.2µM*	1.58µM*	1.35µM*	1.41µM*
CCOC(=O)c1c(NC(=O)c2cc(CC)on2)sc(C)c1C	10.0%	·	·	2.4%	·
CCc1cc(C(=O)NCc2ccccc2)no1	18.2%	·	·	-17.4%	·
CC1CC1C(=O)Nc1ccc(-c2ccccc2)cc1 (stereo not drawn)	12.6µM*	?	3.16µM*	9.53µM*	2.51µM*
Cc1ccc(CCNC(=O)CCCn2c(=O)c3cccn3c3ccc(F)cc32)cc1	·	·	·	-5.1%	·
CC(=O)Nc1ccc(NC(=O)c2ccc(-n3c(C)ccc3C)cc2)cc1	·	?	-4.8%	21.3µM*	-4.2%
O=C(Cn1c(=O)n(-c2cccc(Cl)c2)c(=O)c2sc3ccccc3c21)N1CCCC1	8.2%	·	·	-4.6%	·
O=C(Nc1ccccc1)c1ccc(COc2ccccc2)cc1	9.2%	7.8%	?	-13.5%	?
Cc1ccc(CNC(=O)c2ccc3c(c2)N(Cc2cccc(C)c2)C(=O)CS3)cc1	0.1%	·	·	-3.3%	·
Cc1ccc(Cl)cc1N1CCN(CCCNC(=O)C2COc3ccccc3C2)CC1 (stereo not drawn)	·	·	·	-7.3%	·
Cn1cnc2c(ncn2[C@@H]2O[C@H](CO)[C@@H](O)[C@H]2O)c1=N	10.0%	·	·	·	·
Cc1sc2nc3ccc(N4CCCCC4)nn3c(=O)c2c1C	-16.6%	-1.5%	?	8.49µM*	?
NC(=O)CSc1nnc(-c2ccc3c(c2)OCO3)o1	12.6µM*	?	2.82µM*	15.1µM*	2.51µM*
Cc1cc(N2CCN(C(=O)c3ccco3)CC2)c2ccccc2n1	·	-1.9%	-2.7%	4.9%	-2.6%
O=C(Nc1ccc(Oc2ccccc2)cc1)c1ccc(F)c(S(=O)(=O)N2CCN(c3ccccc3F)CC2)c1	·	·	·	0.5%	·
Cc1noc(C)c1COc1ccc(C(=O)Nc2nnc(CC(C)C)s2)cc1	·	1.6%	-8.9%	-1.7%	-17.8%
Cn1c(=O)oc2cc(S(=O)(=O)N3CCCC(C(=O)NCc4ccc(F)cc4)C3)ccc21 (stereo not drawn)	-0.8%	·	·	-4.5%	·
CCOC(=O)C(C)N1C(=O)S/C(=C/c2ccc3c(c2)n(C)c(=O)n3C)C1=O (stereo not drawn)	8.1%	?	-5.7%	-0.8%	19.7%
O=C(CSc1nnc(-c2cccc(Cl)c2)o1)Nc1ccc2c(c1)OCCO2	11.2µM*	20.6µM*	3.55µM*	-5.2%	2.82µM*
COc1cccc(-c2cc3nc(-c4ccccc4)cc(=O)n3[nH]2)c1	·	?	-11.0%	12µM*	0.3%
Cc1oc(=O)c(NC(=O)c2ccccc2)cc1C(C)O (stereo not drawn)	·	8.5%	9.0%	6.8%	10.9%
COc1ccccc1C(=O)Nc1nnc(SCC(=O)Nc2ccc3c(c2)oc2ccccc23)s1	22.4µM*	?	3.98µM*	1.9µM*	2.82µM*
COc1ccc(/C=N/NC(=O)c2cc(C)n(-c3ccccc3)c2C)cc1OC	16.6%	7.0%	-20.2%	8.49µM*	21.7%
CCN(CC)C(=O)c1sc2nc(-c3ccc(OC)cc3)cn2c1C	?	?	1.78µM*	7.57µM*	?
Cc1cc(/C=C(/C#N)c2nc3ccccc3[nH]2)c(C)n1-c1cc(C(=O)O)cc(C(=O)O)c1	-4.6%	-1.6%	-1.2%	16.9µM*	-11.7%
SMILES	SMN2 splice enh	ELG1 genotoxic	NPC1 promoter act	FLuc counter	Rab9 promoter act
COC(=O)C1=C(CN2CCN(C)CC2)NC(=O)NC1c1cc(C)ccc1C (stereo not drawn)	13.9%	-1.5%	-2.2%	-0.1%	-10.3%
COc1cc(OC)cc(-c2cc3cc4c(cc3cn2)OCO4)c1	·	4.11µM*	·	·	·
COc1ccccc1C(=O)Nc1nc(-c2ccc3c(c2)OCCO3)cs1	-39.8%	-2.8%	-7.2%	?	4.5%
Cc1cc(=O)n2nc(N(C)CC(=O)NCc3cccc(Br)c3)sc2n1	16.4%	·	·	5.5%	·
Fc1ccc(-c2noc3ncnc(NCCc4ccccc4)c23)cc1	·	·	·	-17.2%	·
Cc1ccc(SCc2ccc(C(=O)Nc3ccccc3C(=O)NC(C)C)cc2)cc1	·	9.8%	1.9%	3.4%	-1.0%
O=C(CSc1nnc(NC(=O)c2ccccc2F)s1)NC1CC1	·	23.3%	?	15.1µM*	?
COc1cccc(C(=O)N/N=C(\C)CC(=O)Nc2ccc(N(C)C)cc2)c1	·	0.5%	0.1%	?	-2.0%
O=C(CSc1nnc(-c2cccnc2)o1)Nc1ccccn1	12.6µM*	7.31µM*	3.16µM*	0.4%	3.98µM*
Clc1cncc(Cl)c1N/N=C/c1ccccc1	·	5.7%	27.6%	21.3µM*	-0.9%
COC(=O)c1sc2cccc(F)c2c1S(=O)(=O)Nc1ccc(N(C)C)cc1	·	·	·	-9.5%	·
CCOC(=O)C1CCN(C(=O)c2cc(COc3ccc(F)cc3F)on2)CC1	·	20.6µM*	2.82µM*	13.5µM*	2.82µM*
C[n+]1cc[nH]c1SCC(=O)c1ccccc1	20.8%	18.4µM*	?	23.9µM*	?
Cc1ccc(-c2nc3cc(C)ccc3o2)cc1	11.2µM*	0.517µM*	?	0.169µM*	0.631µM*
Cc1[nH]c2ccccc2c1N=Nc1c(C)n(C)n(-c2ccccc2)c1=O	-4.6%	-9.8%	-0.8%	-14.2%	-1.2%
NC(=S)N/N=C/c1ccccc1OC(=O)/C=C/c1ccccc1	·	-2.6%	1.9%	26.9µM*	-16.0%
Cc1[nH]n2c(=O)cc(-c3ccc(Cl)cc3)nc2c1-c1ccccc1	-60.8%	·	·	?	·
CCOC(=O)c1sc(NC(=O)Nc2ccc(Cl)cc2)nc1C	?	2.1%	3.98µM*	2.69µM*	?
O=C1NN(c2ccccc2)C(=O)/C1=C/c1ccc(-c2ccc(Cl)c(C(=O)O)c2)o1	10.7%	-1.2%	-1.7%	?	-3.1%
Cc1nc(N)sc1C(=O)N/N=C/c1ccc([N+](=O)[O-])cc1	·	12.3%	?	-1.0%	-0.1%
CCOc1ccc(C(=O)/C=C/c2ccc(SC)cc2)cc1	-6.5%	0.0%	0.7%	5.36µM*	-0.9%
O=C(Nc1ccccn1)c1ccc(NC(=O)c2ccco2)cc1	12.6µM*	?	2.24µM*	10.7µM*	2.24µM*
O=C(CSc1nnc(-c2ccccn2)o1)Nc1ccccc1F	·	?	0.447µM*	1.7%	0.794µM*
COc1ccc(NC(=O)c2oc3ccccc3c2NC(=O)COc2ccc(C(C)C)cc2)c(OC)c1	0.6%	·	·	-4.3%	·
O=C(c1ccco1)N1CCN(C(=O)c2ccc(-c3ccccc3Cl)o2)CC1	·	13.6%	?	9.53µM*	2.82µM*
SMILES	SMN2 splice enh	ELG1 genotoxic	NPC1 promoter act	FLuc counter	Rab9 promoter act
Brc1ccc(-c2csc(/N=C/N3CCOCC3)n2)cc1	8.7%	18.4µM*	?	15.1µM*	?
N#Cc1cccc(NC(=O)N2CC3(CCN(C(=O)c4ccco4)CC3)C2)c1	2.6%	·	·	·	·
CCOc1ccc(OC(=O)c2cn(-c3cccc(OC)c3)c(=O)c3ccccc23)cc1	·	·	·	3.8%	·
Cc1ccc(Cn2c(CN3CCN(c4cccc(Cl)c4)CC3)nc3c2c(=O)n(C)c(=O)n3C)cc1	-7.7%	·	·	-5.9%	·
COc1ccccc1NC(=O)CN1C(=O)CCSc2ccccc21	24.4%	·	·	5.1%	·
Cc1ccc(OCCCn2c(CO)nc3ccccc32)cc1	?	9.7%	18.4%	-1.6%[2.3 µM]	?
